Drawing on PubChem BioAssay (NCI), this text covers growth inhibition for ten compounds.

About 79,000 compounds went through this panel and 15% of them were active in at least one assay; those are over-represented in the sample as a whole. A number with no mark means an inactive call. Activity calls are given as the source filed them. Cut-off read from the data, not from the text of the source: active = growth inhibition above about 70%; inactive = the rest.

Assay [1] in a line: NCI Yeast Anticancer Drug Screen. Data for the rad50 strain (AID 155).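 Note: 0% = growth of vehicle-only cultures of the same strain.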 The settings on record: S. cerevisiae rad50 strain growth inhibition, hits give high values. The essentials: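 Readout: growth inhibition relative to vehicle-treated cultures. Compound exposure was carried out in a genetically defined yeast strain deficient in DNA damage repair.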
The nature of assay [2]: NCI Yeast Anticancer Drug Screen. Data for the mec2-1 strain (AID 157). The note with it: S. cerevisiae mec2-1 strain, hits give high values. The method in brief: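 Using mec2-1 yeast: add compound, measure growth, express inhibition versus vehicle-treated cultures.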
Assay [3] is described as follows: NCI Yeast Anticancer Drug Screen. Data for the sgs1 mgt1 strain (AID 161).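 Note: 0% = growth of cultures given vehicle only.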 The note with it: S. cerevisiae sgs1 mgt1 strain, hits give high values. The essentials:
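Compounds are added to genetically altered yeast, and growth is compared with cultures given vehicle alone to give percent inhibition.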

Assay [4] in a line: NCI Yeast Anticancer Drug Screen. Data for the cln2 rad14 strain (AID 165).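 Note: 0% = growth equal to vehicle treated cultures.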 The settings on record: S. cerevisiae cln2 rad14 strain, hits give high values. The essentials:
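Yeast strain cln2 rad14, bearing defects in cell cycle control and DNA repair, serves as the test system; values reflect growth inhibition compared with vehicle.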

The nature of assay [5]: NCI Yeast Anticancer Drug Screen. Data for the bub3 strain (AID 167). The note with it: S. cerevisiae bub3 mutant strain, hits give high values. The method in brief: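 Readout: yeast growth inhibition, expressed relative to vehicle-only wells. The test organism is a mutant strain from a panel with lesions in DNA repair or checkpoint genes.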
Assay [6] can be described thus: NCI Yeast Anticancer Drug Screen. Data for the mlh1 rad18 strain (AID 175). The settings on record: S. cerevisiae mlh1 rad18 strain growth inhibition, hits give high values. The essentials:
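Steps: expose repair-defective yeast to compound; measure growth; express inhibition against vehicle-treated controls.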

[7] abbreviates: at 5.0 µM (retest, dose inferred, filed as 0.5).
[8] abbreviates: at 50.0 µM (retest, dose inferred, filed as 5.0).

Consider `CCC(=O)C(C(=O)CC)c1c(OC(=O)c2ccccc2)ccc(O)c1C(=O)OC`, for which the growth inhibition in assay [1] (setting [7]) is -4%; in assay [1] (setting [8]), 30%; in assay [1] (at 50.0 µM), 30.9%; in assay [2] (setting [7]), -1%; in assay [2] (setting [8]), 16%; in assay [2] (at 50.0 µM), 47.9%. Further, the growth inhibition in assay [3] (setting [7]) was 4%; in assay [3] (setting [8]), 71% (active); in assay [3] (at 50.0 µM) it was 71.4% (active); in assay [4] (setting [7]), -5%; in assay [4] (setting [8]) it was -5%; in assay [4] (at 50.0 µM) it was -7.45%. For the same compound, the growth inhibition in assay [5] (setting [7]) is -2%; in assay [5] (setting [8]), -2%; in assay [5] (at 50.0 µM), 42.8%; in assay [6] (setting [7]), -3%; in assay [6] (setting [8]), 30%; in assay [6] (at 50.0 µM) it was 67%.
For `O=C(c1ccc(Cl)cc1)c1ccc(OCCCOc2ccc(C(=O)c3ccc(Cl)cc3)cc2)cc1`, the growth inhibition in assay [1] (setting [7]) is -14%; in assay [1] (setting [8]), -32%; in assay [1] (at 50.0 µM) it was 17.5%; in assay [2] (setting [7]), -13%; in assay [2] (setting [8]), 2%; in assay [2] (at 50.0 µM), -16.1%. For the same compound, the growth inhibition is -18% in assay [3] (setting [7]); -4% in assay [3] (setting [8]); -2.15% in assay [3] (at 50.0 µM); -30% in assay [4] (setting [7]); -7% in assay [4] (setting [8]); 38.1% in assay [4] (at 50.0 µM). In addition, the growth inhibition was -14% in assay [5] (setting [7]); -14% in assay [5] (setting [8]); -14.6% in assay [5] (at 50.0 µM); -22% in assay [6] (setting [7]); -26% in assay [6] (setting [8]); -1.7% in assay [6] (at 50.0 µM).
`COc1ccc2c(c1)CCC1C2CCC2(C)C(=O)C(SC3=NC=NC4=NC=NC43)CC12` (stereo not given): the growth inhibition in assay [1] (setting [7]) was 24%; in assay [1] (setting [8]), 97% (active); in assay [1] (at 50.0 µM) it was 97% (active); in assay [2] (setting [7]) it was 25%; in assay [2] (setting [8]), 99% (active); in assay [2] (at 50.0 µM), 92.7% (active). Besides, the growth inhibition in assay [3] (setting [7]) is 49%; in assay [3] (setting [8]) it was 99% (active); in assay [3] (at 50.0 µM), 96.7% (active); in assay [4] (setting [7]) it was -3%; in assay [4] (setting [8]) it was 98% (active); in assay [4] (at 50.0 µM) it was 91.8% (active). Also, the growth inhibition is 19% in assay [5] (setting [7]); 97% (active) in assay [5] (setting [8]); 92.2% (active) in assay [5] (at 50.0 µM); 20% in assay [6] (setting [7]); 98% (active) in assay [6] (setting [8]); 96.2% (active) in assay [6] (at 50.0 µM).
On to `Cc1ccc2[nH]c3cc4ccncc4cc3c2c1`, for which the growth inhibition was -127% in assay [1] (setting [7]); 95% (active) in assay [1] (setting [8]); 48.5% in assay [1] (at 50.0 µM); 30% in assay [2] (setting [7]); 95% (active) in assay [2] (setting [8]); 98.6% (active) in assay [2] (at 50.0 µM). The growth inhibition in assay [3] (setting [7]) was -15%; in assay [3] (setting [8]) it was 94% (active); in assay [3] (at 50.0 µM), 3.7%; in assay [4] (setting [7]), 35%; in assay [4] (setting [8]), 96% (active); in assay [4] (at 50.0 µM), 96.7% (active). Besides, the growth inhibition in assay [5] (setting [7]) was 47%; in assay [5] (setting [8]), 96% (active); in assay [5] (at 50.0 µM), 97.2% (active); in assay [6] (setting [7]) it was 40%; in assay [6] (setting [8]) it was 95% (active); in assay [6] (at 50.0 µM) it was 49.9%.
Take `CCCCN(CCCC)CCC(O)c1cc2c(c3ccccc13)CCCC2` (stereo not given): the growth inhibition in assay [1] (setting [7]) is 1%; in assay [1] (setting [8]), 99% (active); in assay [1] (at 50.0 µM), 99.4% (active); in assay [2] (setting [7]), 5%; in assay [2] (setting [8]), 100% (active); in assay [2] (at 50.0 µM), 99.2% (active). Further, the growth inhibition in assay [3] (setting [7]) is 10%; in assay [3] (setting [8]), 100% (active); in assay [3] (at 50.0 µM), 99.7% (active); in assay [4] (setting [7]), 0%; in assay [4] (setting [8]) it was 98% (active); in assay [4] (at 50.0 µM) it was 67.1%. Also, the growth inhibition in assay [5] (setting [7]) was 10%; in assay [5] (setting [8]), 99% (active); in assay [5] (at 50.0 µM), 97.8% (active); in assay [6] (setting [7]), 9%; in assay [6] (setting [8]), 99% (active); in assay [6] (at 50.0 µM), 99.5% (active).
For `CCn1cnc2[nH]cc(C#N)c2c1=O`, the growth inhibition is -150% in assay [1] (setting [7]); 13% in assay [1] (setting [8]); 7.7% in assay [1] (at 50.0 µM); -50% in assay [2] (setting [7]); -40% in assay [2] (setting [8]); -15.1% in assay [2] (at 50.0 µM). The growth inhibition in assay [3] (setting [7]) was -64%; in assay [3] (setting [8]) it was -33%; in assay [3] (at 50.0 µM), 5.6%; in assay [4] (setting [7]), -54%; in assay [4] (setting [8]), -46%; in assay [4] (at 50.0 µM), 34.2%. Besides, the growth inhibition in assay [5] (setting [7]) was -67%; in assay [5] (setting [8]), -59%; in assay [5] (at 50.0 µM), -19.2%; in assay [6] (setting [7]) it was -123%; in assay [6] (setting [8]), -86%; in assay [6] (at 50.0 µM), 36.7%.
Regarding `CCC(C)n1c(C)nc2c(N)cc(C(F)(F)F)cc21` (stereo not given), the growth inhibition is 0% in assay [1] (setting [7]); 11% in assay [1] (setting [8]); 74% (active) in assay [1] (at 50.0 µM); 3% in assay [2] (setting [7]); 30% in assay [2] (setting [8]); 95.8% (active) in assay [2] (at 50.0 µM). Moreover, the growth inhibition in assay [3] (setting [7]) was 4%; in assay [3] (setting [8]), 38%; in assay [3] (at 50.0 µM) it was 93.7% (active); in assay [4] (setting [7]), 1%; in assay [4] (setting [8]) it was 8%; in assay [4] (at 50.0 µM) it was 98.8% (active). In addition, the growth inhibition in assay [5] (setting [7]) was -4%; in assay [5] (setting [8]), 9%; in assay [5] (at 50.0 µM) it was 98% (active); in assay [6] (setting [7]) it was 0%; in assay [6] (setting [8]), 28%; in assay [6] (at 50.0 µM), 94.5% (active).
With `Oc1ccc(O)c2c1CC=C(Cl)C2`, the growth inhibition in assay [1] (setting [7]) was 10%; in assay [1] (setting [8]), 48%; in assay [1] (at 50.0 µM), 52.4%; in assay [2] (setting [7]) it was 12%; in assay [2] (setting [8]), 57%; in assay [2] (at 50.0 µM) it was 52.9%. Besides, the growth inhibition in assay [3] (setting [7]) is 13%; in assay [3] (setting [8]), 55%; in assay [3] (at 50.0 µM), 33%; in assay [4] (setting [7]), -1%; in assay [4] (setting [8]), 86% (active); in assay [4] (at 50.0 µM), 24.9%. Moreover, the growth inhibition is 26% in assay [5] (setting [7]); 83% (active) in assay [5] (setting [8]); 56.5% in assay [5] (at 50.0 µM); 17% in assay [6] (setting [7]); 75% (active) in assay [6] (setting [8]); 59.8% in assay [6] (at 50.0 µM).
On to `O/N=C(/C[N+]12CN3CN(CN(C3)C1)C2)c1ccc(I)cc1`, for which the growth inhibition was 0% in assay [1] (setting [7]); 20% in assay [1] (setting [8]); 91.6% (active) in assay [1] (at 50.0 µM); -4% in assay [2] (setting [7]); 40% in assay [2] (setting [8]); 84% (active) in assay [2] (at 50.0 µM). The growth inhibition was -4% in assay [3] (setting [7]); 55% in assay [3] (setting [8]); 96.2% (active) in assay [3] (at 50.0 µM); -1% in assay [4] (setting [7]); 23% in assay [4] (setting [8]); 91.7% (active) in assay [4] (at 50.0 µM). Moreover, the growth inhibition in assay [5] (setting [7]) is 1%; in assay [5] (setting [8]) it was 12%; in assay [5] (at 50.0 µM), 77.6% (active); in assay [6] (setting [7]), 12%; in assay [6] (setting [8]) it was 57%; in assay [6] (at 50.0 µM), 92% (active).
Regarding `Cc1c(C[n+]2cc3ccccc3cc2/C=N/O)ccc2ccccc12`, the growth inhibition in assay [1] (setting [7]) is 1%; in assay [1] (setting [8]), 31%; in assay [1] (at 50.0 µM) it was 19.1%; in assay [2] (setting [7]) it was 3%; in assay [2] (setting [8]), 39%; in assay [2] (at 50.0 µM) it was 10.1%. Also, the growth inhibition is 2% in assay [3] (setting [7]); 31% in assay [3] (setting [8]); 5.5% in assay [3] (at 50.0 µM); -2% in assay [4] (setting [7]); -6% in assay [4] (setting [8]); -3.1% in assay [4] (at 50.0 µM). Moreover, the growth inhibition in assay [5] (setting [7]) is 1%; in assay [5] (setting [8]) it was 19%; in assay [5] (at 50.0 µM), 97.2% (active); in assay [6] (setting [7]), 1%; in assay [6] (setting [8]), 37%; in assay [6] (at 50.0 µM), 16.8%.
